Measured values: PubChem BioAssay AID2685 (National Center for Advancing Translational Sciences (NCATS), 2010)
About 2,100 (0.66%) of roughly 320,000 compounds were called active. Inconclusive results (about 53%) are left out. The call rests on the fitted dose curve; in most records, active means well fitted inhibition curve with a large enough effect in the signal ratio, with a control signal flat (not every such curve was filed as active); inconclusive means small, poorly fitted or top-dose-only effect, or effect the other way, or a change in a side signal; inactive means flat fitted curve, though single readings scatter; the % refers to the signal ratio. Shown is part of a subset that was picked to be rich in actives.

test: qHTS Assay for Lipid Storage Modulators in Drosophila S3 Cells; details: BODIPY lipid droplet fluorescence, 18-24 h, cells fed with added oleic acid; cell number change: measured here: cell count max response; series mostly up to 46.1 µM;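 on cell number change: cells counted by Cell Tracker Red CMTPX staining in the red channel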; on lipid storage change, negative = inhibition: on the % scale 0 is the no-effect control and ±100 the full control effect
Method in brief: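 Drosophila S3 cells got compounds at several concentrations plus oleic acid (400 uM solution). Laser-scanning cytometry with 488 nm excitation read lipid droplets at 500-530 nm and cells at 575-640 nm. Percent activity was relative to 20 uM Triacsin C.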
Potency means the concentration at half of the fitted maximal effect.

| SMILES | Potency | cell number change | lipid storage change, negative = inhibition |
| --- | --- | --- | --- |
| CSc1nsc(SCC(=O)Nc2nncs2)n1 | inactive | 10.5% |  |
| Cc1ccc(S(=O)(=O)n2nc(OC(=O)c3c(F)cccc3Cl)cc2N)cc1 | inactive | 5.65% |  |
| Cc1cc(C)cc(Nc2cnn(C34CC5CC(CC(CC(=O)O)(C5)C3)C4)c(=O)c2Cl)c1 | 18.4 µM (active) | -2.34% |  |
| Cc1ccc(NC(=O)c2cccc(C(F)(F)F)c2)cc1NC(=O)c1[nH]cnc1C(N)=O | 0.517 µM (active) | -5.2% |  |
| CCOCCCNC(=O)c1c(-c2ccccc2)noc1C | 20.6 µM (active) | -15.4% |  |
| O=C1NCCN(Cc2ccc(Cl)c(F)c2)C1CC(=O)N1CCCCO1 (stereo not drawn) | inactive | 5.73% |  |
| Cn1cnnc1Sc1ccc(C(F)(F)F)cc1[N+](=O)[O-] | inactive | 20.3% |  |
| CC(=O)Nc1ccc(S(=O)(=O)Oc2cccc(N3C(=O)C4CCCCC4C3=O)c2)cc1 (stereo not drawn) | inactive | 5.92% |  |
| Cc1ccc(NS(=O)(=O)c2ccc(C(=O)NCc3ccccn3)cc2)cc1 | inactive | 0.232% |  |
| COc1cc2c(cc1OC)C1O[C@](CCCCN3C(=O)c4ccccc4C3=O)(C2)Oc2c1c(=O)oc1ccc(F)cc21 |  | -5.97% | 16.8% [at 9.22 µM] (inactive) |
| CCCNc1c(NS(=O)(=O)c2ccc(C)c(C)c2)c(=O)oc2ccccc12 | 0.291 µM (active) | -4.13% |  |
| CCOc1ccccc1C(=O)n1nc2nc(C)cc(C)c2c1N | inactive | 6.26% |  |
| COc1ccccc1-n1c(SCC(=O)N2CCOCC2)nc(O)cc1=O | inactive | -21.1% |  |
| COC(=O)c1[nH]c2ccc(Cl)cc2c1NC(=O)C1CC1 | inactive | 1.77% |  |
| CC1CCN(C(CNS(=O)(=O)c2ccccc2)c2ccccc2)CC1 (stereo not drawn) | 0.461 µM (active) | 12.1% |  |
| COc1ccc(C(NC(=O)CNC(C)=O)C(=O)Nc2ccc3c(c2)OCCO3)cc1 (stereo not drawn) | inactive | 8.96% |  |
| CC(=O)NCC1CCCN(C(=O)c2oc3c(F)cccc3c2C)C1 (stereo not drawn) | inactive | -13.1% |  |
| Cc1ccc(S(=O)(=O)N2CCN(C(=O)CN3CCc4ccccc4C3)CC2)cc1 | inactive | 21.3% |  |
| CC(C)NC(=O)c1[nH]nc2c1CCc1ccccc1-2 | inactive | -0.945% |  |
| Cc1ccc(OCC(=O)Nc2ccc(S(=O)(=O)N3CCOCC3)cc2)c(C)c1 | inactive | 25.8% |  |
| Cc1c(C(=O)N/N=C/C(C)C)[nH]c2ccc([N+](=O)[O-])cc12 | inactive | -4.9% |  |
| COc1ccc(OCc2cc(C(=O)N(C)C(C)c3ccon3)no2)c(Cl)c1 (stereo not drawn) | inactive | -9.97% |  |
| COC(=O)c1c(NC(=O)CN2C(=O)NC3(CCC(C)CC3)C2=O)sc2c1CCC2 (stereo not drawn) | inactive | -11.8% |  |

| SMILES | Potency | cell number change | lipid storage change, negative = inhibition |
| --- | --- | --- | --- |
| CC(=O)c1c2c3c(cccc3n(C)c1=O)C(=O)c1ccccc1-2 | inactive | -3.04% |  |
| Cc1ccc(OCC(=O)OCC(=O)Nc2sccc2C(N)=O)cc1C | inactive | -3.96% |  |
| CCc1nc2scc(-c3cccs3)c2c(=O)o1 | inactive | 9.87% |  |
| O=C(COC(=O)c1ccc(Br)o1)NCCc1ccccc1 | inactive | 14.1% |  |
| O=C(Cn1cnc2c(cnn2-c2ccccc2)c1=O)Nc1ccc(S(=O)(=O)N2CCOCC2)cc1 | inactive | -0.435% |  |
| O=c1[nH]c(=O)n(Cc2ccc(Oc3ccccc3)cc2)cc1Br | 18.4 µM (active) | 18.3% |  |
| CCc1ccc(NC(=O)CCC(=O)Nc2nnc(C(F)(F)F)s2)cc1 | inactive | 24.4% |  |
| CCc1ccc2[nH]c3nc(SCC(=O)NCC4CCCO4)nnc3c2c1 (stereo not drawn) | inactive | 8.06% |  |
| COc1ccc(OC)c(NC(=O)NCCc2cccc(Cl)c2)c1 | inactive | 4.18% |  |
| CCCS(=O)(=O)C/C(N)=N/OC(=O)c1ccccc1Cl | inactive | -2.12% |  |
| Cc1ccc(C=Nc2ccccc2C(N)=O)o1 | inactive | -8.21% |  |
| CCCc1cc(=O)oc2cc(C)cc(OCC(=O)NCCCn3ccnc3)c12 | inactive | 0.597% |  |
| O=C(Nc1ccccc1Cl)/C(Cl)=C(\Cl)S(=O)c1ccccc1 (stereo not drawn) | 4.61 µM (active) |  |  |
| CSc1ccc(S(=O)(=O)Nc2c(C)cccc2C)cc1 | inactive | 1.28% |  |
| O=C(c1ccccc1)c1ccc(COC(=O)c2cnccn2)cc1 | inactive |  |  |
| CC(=O)Nc1ccc(S(=O)(=O)Nc2c(NC3CCCCC3)c3ccccc3oc2=O)cc1 | inactive | -18% |  |
| COc1ccc(NC(=O)c2oc3ccccc3c2CSC)cn1 | 23.1 µM (active) | 1.61% |  |
| O=c1nc(/C=C/c2ccccc2C(F)(F)F)cc(C(F)(F)F)[nH]1 | 0.517 µM (active) | -22.9% |  |
| O=C(Nc1nc2ccccc2[nH]1)c1ccc(OC(F)F)cc1 | inactive | -15.1% |  |
| CC(=O)c1cccc(NC(=O)NC2CCCc3ccccc32)c1 (stereo not drawn) | inactive | -3.38% |  |
| CCCS(=O)(=O)N1CCCC(C(=O)Oc2ccc(Cl)cc2)C1 (stereo not drawn) | inactive | 14% |  |
| COc1ccc2c(c1)[C@H]1[C@H](CO2)[C@H](c2ccccc2)[C@]2(C)C(=O)Nc3ccccc3C(=O)N12 | inactive | -2.57% |  |
